# Reference: PubChem BioAssay AID686979 (National Center for Advancing Translational Sciences (NCATS), 2013)
# Screen size: about 420,000 compounds; about 50,000 (12%) were called active. About 26% were inconclusive and are not listed. Shown is part of a subset that was picked to be rich in actives. A number with no mark means an inactive call. Calls come from the whole dose curve; as a rule, active = well fitted inhibition curve with a large enough effect; inconclusive = small, poorly fitted or top-dose-only effect; inactive = flat fitted curve, though single readings scatter.
# Experiment: qHTS for Inhibitors of human tyrosyl-DNA phosphodiesterase 1 (TDP1): qHTS in cells in presence of CPT; note: nearly all actives have a fitted effect of over 55% in size
# Conditions: chicken DT40 Tdp1-/-;hTDP1 cells + 20 nM CPT, ATP luminescence, 48 h; series mostly up to 46.2 µM; activity change, negative = growth inhibition: at the top concentration
# Procedure, shortened: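 Chicken DT40 Tdp1-/- cells complemented with human TDP1, 400 cells/well, exposed to compounds plus 20 nM camptothecin for at least 48 h at 37 C; viability read as ATP content by CellTiter-Glo luminescence.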
# % is set by controls: 0 for no effect and ±100 for the full control effect; potency is the fitted concentration of half-maximal effect.
SMILES,Potency,"activity change, negative = growth inhibition"
S=c1[nH]nc(-c2ccco2)n1/N=C/c1ccccc1,–,2.71%
Cc1cc(C)c(NC(=O)CSc2nc3nccnc3c(=O)n2CCc2c[nH]c3ccccc23)c(C)c1,–,7.65%
CC(=O)NC1=NN(C(C)=O)C(C)(CCS(=O)(=O)c2ccc(Cl)c(Cl)c2)S1 (stereo unspecified),–,13%
CC1=NN(C(=O)CCCc2ccccc2)C(O)(C(F)(F)F)C1 (stereo unspecified),–,3.77%
CSc1ncccc1C(=O)Nc1ccc2c(c1)OCO2,–,-7.18%
O=C(COc1ccccc1O)NC1CCCC1,–,11.9%
CC[C@]1(c2ccccc2OC)C(=O)N(C(=O)OC)N1C(=O)OC,20.6 µM (active),–
CCCc1cc(=O)oc2c(C)c(OCC(=O)Nc3ccccn3)ccc12,–,-26.1%
O=[N+]([O-])c1cccc(S(=O)(=O)NCc2ccccn2)c1,–,-19.3%
CC1(Cc2ccccc2C#N)C(=O)Nc2ccc(-c3ccc4[nH]ccc4c3)cc21 (stereo unspecified),1.46 µM (active),–
Cc1ccc(C(=O)NC(=S)NCCN2CCOCC2)cc1,–,-5.93%
O=C(Cc1ccc(NC(=O)C2CCCN(C(=O)CCc3ccccc3)C2)cc1)Nc1ccc(C(=O)N2CCOCC2)cc1 (stereo unspecified),23.1 µM (active),–
COc1ccc(OCc2cccc(C(=O)N3CCCC3)c2)cc1,–,-16.4%
Cc1cc(C(=O)OC(C)C(=O)NC2CCCCC2C)c(C)o1 (stereo unspecified),–,3.31%
Cc1ccc(S(=O)(=O)N2[C@@H](c3cccc4ccccc34)C(C(=O)O)=C[C@H]2C(C)(C)C)cc1,–,5.23%
CCc1ccc(CNC(=O)C2CCN(c3nn4cc(-c5ccc(F)cc5)nc4s3)CC2)cc1,–,-23%
CCOc1c(OC)cccc1C(=O)NCC1(c2ccccc2)CCCC1,5.8 µM (active),–
[O-][n+]1ccc(OCc2ccccc2)cc1,–,-4.31%
COc1ccc(N2CCC(N3CCN(C)C(CCO)C3)CC2)cc1 (stereo unspecified),–,-4.48%
C/C(=N\NC(=O)C(N)=O)c1ccc2c(c1)OCCO2,–,13.6%
COc1cc([N+](=O)[O-])cc([N+](=O)[O-])c1NC(=O)N1CCOCC1,–,-20%
O=C(NCc1ccco1)c1nc2ncccn2n1,–,1.29%
COC(=O)CSc1nnc(-c2cccnc2)o1,–,-12.7%
CCCCNC(=O)CSc1nccn1Cc1ccccc1,–,-14.5%
COc1ccccc1C(=O)N/C(=C/c1ccc2c(c1)OCO2)C(=O)Nc1cccc(C(=O)O)c1,–,-15.3%
COc1ccc(OC)c(/C=C/C(=O)OCC(=O)Nc2ccc3c(c2)OCCO3)c1,20.6 µM (active),–

SMILES,Potency,"activity change, negative = growth inhibition"
COc1ccc(C(=O)C2CCCN(Cc3cccn3-c3ccccn3)C2)c(C)c1 (stereo unspecified),20.6 µM (active),–
CC1(C(=O)NNC(=S)NCC2CCCO2)CC1(Cl)Cl (stereo unspecified),18.4 µM (active),–
C#CCN(N(C)c1ncc(C(F)(F)F)cc1Cl)S(=O)(=O)c1ccc2ccccc2c1,–,-15.9%
CCCS(=O)(=O)N1CCCC(C(=O)N2CCN(c3ccccc3)CC2)C1 (stereo unspecified),–,-5.02%
COc1ccc(-c2c(-c3ccc(OC)cc3O)nc(C)nc2C(F)(F)F)cc1,–,-21.2%
Cc1nnc(-c2ccc(Oc3ccc(C)c(C)c3)c([N+](=O)[O-])c2)o1,16.4 µM (active),–
Cc1ccc(NC(=O)C(Cc2ccccc2)NS(=O)(=O)c2ccc3c(c2)oc(=O)n3C)cc1C (stereo unspecified),–,8.66%
CCOC(=O)C1=C(COC(=O)[C@H](C)NS(=O)(=O)c2ccccc2F)NC(=O)NC1C (stereo partly specified),–,-18.8%
Cc1cc2c3ccccc3[nH]c(=O)n2n1,–,-12%
CCC1(c2ccccc2)NC(=O)N(CC(=O)Nc2ccccc2C(=O)NC2CCCC2)C1=O (stereo unspecified),–,-29.4%
CCCS(=O)(=O)N1CCN(C(=O)c2cccs2)CC1,–,-5.54%
CCOC(=O)c1cccc(NC(=O)CCc2nnc3ccc(N4CCOCC4)nn23)c1,–,-2.91%
COc1ccc2oc(N)c(C=O)c(=O)c2c1,–,0.0059%
COC(=O)COc1ccc(C2NC(=O)NC(C)=C2C(=O)NCc2ccccc2)cc1OC (stereo unspecified),–,7.4%
CN(C)C(=O)c1cccc(-c2cnc3sc(NCc4ccc5c(c4)OCO5)nn23)c1,16.4 µM (active),–
CN(C(=N)N)c1ccc(/C=C2\C=Cc3ccccc32)cc1,5.01 µM (active),–
CCC1([N+](=O)[O-])COC(c2ccc(C)cc2)OC1 (stereo unspecified),–,-10.3%
O=C1C=C(c2cccc(Br)c2)C[C@@H](c2ccc(F)cc2)C1,–,-29.7%
CC(C)COc1ccc(C(=O)OCC(=O)NCCC2=CCCCC2)cc1,–,-14.1%
Cc1ccc(CNC(=O)Cn2cnc(S(=O)(=O)N3CCCCC3)c2)o1,–,-4.28%
CC1(C(=O)NCCc2c[nH]c3ccccc23)C=CC2(CCCCC2)N1C(=O)c1ccccc1 (stereo unspecified),18.4 µM (active),–
COc1cc(C(=O)Nc2ccc(OCc3cc(=O)n4cc(C)sc4n3)cc2)cc(OC)c1OC,–,-4.31%
COc1cccc(NC(=S)C(C#N)=C2N(C)c3ccccc3N2C)c1,–,2.93%
Cc1cccc(N2CCN(C(=O)c3ccccc3NC(=O)C3CCCCC3C(=O)O)CC2)c1 (stereo unspecified),–,-21.7%
COc1ccc2oc(-c3ccc(C)c(NC(=O)c4sc5ccccc5c4Cl)c3)nc2c1,–,-24%
